Screening data deposited in PubChem BioAssay by National Center for Advancing Translational Sciences (NCATS).
FEN1 inhibitor = human FEN1 inhibition. Potency, µM (highest dose often 114 µM), inactives show at the highest dose activity change, negative = inhibition, actives largely listed as inhibitors. AID 588795. Recombinant FEN1 flap cleavage, fluorescence, 15 min. 390,000 tested, 0.35% active; further: potency means the concentration at half of the fitted maximal effect; on the % scale 0 is the no-effect control and ±100 the full control effect; nearly all actives have a fitted effect of over 65% in size
Target sequence (P39748 whole entry, looked up): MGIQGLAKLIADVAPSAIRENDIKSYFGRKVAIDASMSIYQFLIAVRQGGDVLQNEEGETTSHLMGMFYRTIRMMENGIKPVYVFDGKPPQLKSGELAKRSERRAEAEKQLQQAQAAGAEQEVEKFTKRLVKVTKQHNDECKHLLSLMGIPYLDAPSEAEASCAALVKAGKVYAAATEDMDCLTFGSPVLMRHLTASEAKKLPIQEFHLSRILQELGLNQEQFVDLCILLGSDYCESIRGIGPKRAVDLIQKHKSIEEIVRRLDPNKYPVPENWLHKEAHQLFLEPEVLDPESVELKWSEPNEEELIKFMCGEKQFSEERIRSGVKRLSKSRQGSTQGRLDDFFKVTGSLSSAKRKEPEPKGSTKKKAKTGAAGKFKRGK
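Steps: FEN1 (10 nM) dispensed; compound added by pin tool; 15 min at room temperature; substrate added to 50 nM final; reads at 0 min and 15 min; data normalized and fitted (four-parameter Hill).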
VDR inh = inhibitors of human vitamin D receptor | VDR-SRC2-3 peptide fluorescence polarization, 2 h | P11473 | Potency, µM, without a hit: max response, negative = inhibition, hits mostly inhibitors | 400,000 tested, 0.93% active; further: potency means the concentration at half of the fitted maximal effect; on the % scale 0 is the no-effect control and ±100 the full control effect
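FP read-out; VDR + SRC2-3 coactivator peptide; 23 nl compound by pintool; 2 h RT incubation; reagents held at 4 deg C, protected from light.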
PLK1 PBD block = blocks phosphopeptide binding to human PLK1 polo-box domain. P53350. Plk1 PBD binding of FITC phosphopeptide, fluorescence polarization. Potency, µM, without a hit: max response, negative = inhibition, hits mostly inhibitors. 360,000 tested, 2.8% active. AID 720504; further: potency means the concentration at half of the fitted maximal effect; series mostly up to about 57 µM; on the % scale 0 is the no-effect control and ±100 the full control effect; nearly all actives have a fitted effect of over 65% in size
WRN inhibitor = blocks human WRN helicase; Potency, µM (titrated, usually from 114 µM), without a hit: at the highest dose activity change, negative = inhibition, most hits filed as inhibitors; 360,000 tested, 0.46% active; WRN helicase unwinding, fluorescent forked duplex, kinetic; further: potency means the concentration at half of the fitted maximal effect; on the % scale 0 is the no-effect control and ±100 the full control effect; nearly all actives have a fitted effect of over 55% in size
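Fluorescence dequenching readout, ex 525 nm/em 598 nm, kinetic mode: forked duplex DNA (100 nM final) with adjacent fluorophore and quencher unwound by WRN (20 nM final) with 2 mM ATP. Compound preincubation 15 min, room temperature.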
PI5P4K alpha inh = PI5P4K alpha (human) kinase inhibition | P48426 | 330,000 tested, 1.2% active | max response, % | PI5P4Kalpha enzyme, ADP-Glo luminescence, 60 min; stronger effect = lower value | AID 652105; active means max response of -50% or lower; inconclusive means between -30% and -50%; inactive means -30% or higher; further: value at the top dose of about 77 µM; on the % scale 0 is the no-effect control and ±100 the full control effect
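Luminescence from ADP-Glo served as readout of PI5P4Kalpha activity in a qHTS format. Reaction: enzyme, substrate, compound, ATP at 5 microM final, 60 min at RT.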
TCR act = activates T cell receptor signaling. 330,000 tested, under 10 active. primary human leukocytes, anti-CD3, IL-2 HTRF, 48 h. AID 504894. Potency, µM (top dose mostly 9.22 µM), inactives show at the top dose activation of IL-2 secretion, most hits filed as activators; further: % of control where 0% means no effect
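Activity was scored as IL-2 release from primary human leukocytes given only a TCR signal (a-CD3 beads) plus compound for 48 hr. Detection used a two-antibody HTRF format read at 665nm.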
Starred values were filed as active, the others as inactive; u = inconclusive; x = not tested or not shown; [ ] = another dose, or the depositor's remark. Compounds with a hit are over-represented: about 3.7% of the library has one in this group of screens. Unless noted, the call rests on the fitted dose curve; in most records, active means well fitted curve in the direction sought with a large enough effect; inconclusive means small, poorly fitted or top-dose-only effect, or another doubt; inactive means no such curve, though single readings can be large; an effect the other way counts as inactive or inconclusive.

SMILES | FEN1 inhibitor | VDR inh | PLK1 PBD block | WRN inhibitor | PI5P4K alpha inh | TCR act
CCCCC(CC)COC(=O)CC(C(=O)OCC(CC)CCCC)S(=O)(=O)O (configuration not stated) | x | 25µM* | x | x | x | x
CC(C)(C)c1ccc2c(c1)OC(C(=O)N/N=C\c1ccc(-c3cccc(C(=O)O)c3)o1)CO2 (configuration not stated) | u | u | 19µM* | -14%[11.6 µM] | -16 | -2%
COc1ccc2[nH]c3c(=O)n(CCCC(=O)NC4CCCCC4C)c(=S)[nH]c3c2c1 (configuration not stated) | 3% | -3% | 30µM* | 8% | -17 | -7%
Cc1ccc(-n2nc3cc(C)c(N)cc3n2)cc1 | -13% | u | -16% | -6% | -4 | -7%
Cc1ccccc1N1C(S)=C(C#N)C(=O)NC1c1ccco1 (configuration not stated) | -18% | 79µM* | u | -8%[11.6 µM] | -53* | 1%
CCCSc1nnc(N2C(=O)C(O)=C(C(=O)c3ccco3)C2c2ccccc2F)s1 (configuration not stated) | -20% | u | u | -7% | u | 9%
O=c1c(F)cn(C2CCCO2)c(=O)n1Cc1ccc(Cl)cc1 (configuration not stated) | 1% | -4% | 27µM* | 4% | -15 | -3%
O=C(O)c1ccccc1NC(c1ccccc1)c1ccc2cccnc2c1O (configuration not stated) | -11% | 35µM* | 0.6µM* | 14µM* | -57* | 10%
CCOC(=O)c1ccc(COC(=O)c2ccc(-c3nnc(-c4ccccc4)o3)cc2)o1 | 1% | 2% | -4% | -6% | -5 | -1%
Fc1ccc(OCCOCCN2CCCC2)cc1 | -2% | 15% | -11% | 3% | 4 | 11%
Cc1c(-c2ccc(/C=N/NC(=O)C(=O)Nc3ccccc3F)o2)cccc1[N+](=O)[O-] | 5% | 1% | 14% | -2% | -26 | -1%
Cc1[nH]c(=O)[nH]c(=O)c1S(=O)(=O)N1CCC(C(=O)NC(C)c2ccccc2)CC1 (configuration not stated) | 3% | -17% | 34µM* | -6% | -4 | 1%
Cc1ccc(-c2onc(C)c2C)cc1S(=O)(=O)NC1CCC(C)CC1 (configuration not stated) | -15% | 11% | x | x | x | x
Cc1ccccc1NC(=O)CSc1nnc(-c2ccco2)c(-c2ccco2)n1 | 56µM* | u | 27µM* | 40µM* | -66* | 19%
COc1ccc(CNS(=O)(=O)c2ccc(-c3ccc(=O)[nH]n3)s2)cc1OC | -2% | 3% | -9% | -8% | 1 | 1%
CC[C@H](C)[C@H](NC(=O)[C@H](CC(=O)O)NC(=O)[C@H](CC(N)=O)NC(=O)[C@@H](NC(=O)[C@H](CCCNC(=N)N)NC(=O)[C@@H](NC(=O)[C@@H](NC(=O)[C@@H](NC(=O)[C@@H](NC(=O)[C@H](CCCCN)NC(=O)[C@@H](NC(=O)[C@H](CC(C)C)NC(=O)[C@@H](NC(=O)[C@H](CCCCN)NC(=O)[C@@H](NC(=O)[C@H](CC(=O)O)NC(=O)[C@H](CC(=O)O)NC(=O)[C@H](CCC(N)=O)NC(=O)[C@@H](NC(=O)[C@H](CCCCN)NC(=O)[C@H](CCC(N)=O)NC(=O)[C@@H](NC(=O)[C@@H]1CCCN1C(=O)[C@@H](N)C(C)C)[C@@H](C)CC)C(C)C)[C@@H](C)O)[C@@H](C)O)[C@@H](C)CC)[C@@H](C)O)[C@@H](C)CC)C(C)C)[C@@H](C)O)[C@@H](C)CC)C(=O)N[C@@H](CO)C(=O)N[C@@H](Cc1cnc[nH]1)C(=O)N[C@H](C(=O)N[C@@H](CCC(N)=O)C(=O)N[C@@H](CO)C(=O)N[C@H](C(=O)N[C@@H](CO)C(=O)N[C@@H](CO)C(=O)N[C@@H](CCCCN)C(=O)N[C@@H](CCC(N)=O)C(=O)N[C@@H](CCCCN)C(=O)O)C(C)C)[C@@H](C)O | x | 3% | x | x | x | x
COc1cccc(Cn2c(NCc3ccc(C)cc3)nc3c2c(=O)n(C)c(=O)n3C)c1 | -3% | -26% | x | x | x | x
O=C(CCNS(=O)(=O)c1ccc(Br)cc1)NCc1ccc(Cl)cc1 | -11% | -9% | 27µM* | -4% | -15 | 0%
CC(=O)Nc1nonc1-c1nnc(SCc2ccc(Cl)cc2)n1C | -8% | -3% | x | x | x | x
CN(C)Cc1c(C(=O)N/N=C/c2ccco2)nnn1-c1nonc1N | -2% | 7% | -6% | -6% | -2 | -2%
CC(C)(C)NC(=O)NC(=O)CSc1ncc(C(F)(F)F)cc1Cl | -20% | u | 30µM* | -10% | x | -2%
CCC(=O)Nc1ccccc1Oc1ccccc1 | 4% | -23% | 24µM* | 7% | -2 | -5%
Fc1ccc(C(c2ccc(F)cc2)N2CCN(CC=Cc3ccccc3)CC2)cc1 | x | -10% | x | x | x | x
COc1ccc2[nH]c(=O)c(CN(C(=O)c3cccnc3)c3cccc(C)c3)cc2c1 | 1% | u | 24µM* | 12% | u | 0%
CC(C)c1ccc(NC(=O)c2ccc(CN3CC(=O)N4CCCCC4C3=O)cc2)cc1 (configuration not stated) | 13% | 8% | x | x | x | x
SMILES | FEN1 inhibitor | VDR inh | PLK1 PBD block | WRN inhibitor | PI5P4K alpha inh | TCR act
O=C(CSc1nnnn1-c1ccccc1)Nc1ccc(N2CCOCC2)cc1 | -2% | -23% | -6% | -3% | -4 | 8%
Cc1cccc(N2C(N)=NC(N)=NC23CCCCC3)c1 | 0% | -25% | 2.7µM* | 17% | -63* | 2%
CCOC(=O)c1c(-c2ccc(Br)cc2)csc1NC(=O)c1ccccc1F | 0% | -12% | x | x | x | x
COc1ccc(-c2cn(-c3ccc(C)cc3C)c(=S)[nH]2)cc1OC | -20% | -6% | -24% | -25% | -22 | 1%
CCCc1c2c(cc3c(=O)cc(C(=O)OCC)oc13)CCCC2 | 7% | u | 21µM* | 4% | -9 | 6%
Cc1ccc(NC(=O)CSc2nc3ccc(Br)cc3[nH]2)c(C)c1 | -8% | 13% | x | x | x | x
CC(C)Cn1nc(NC(=O)C2CCCO2)c2cc3ccccc3nc21 (configuration not stated) | 2% | -12% | 30µM* | 4% | 4 | 2%
NC(=O)c1c(NC(=O)COC(=O)c2ccc(O)c(Cl)c2)sc2c1CCCC2 | u | -4% | u | -33% | -55* | 8%[46.1 µM]
Cc1ccc(OCCCCn2c(-c3ccc(Cl)cc3)nc3ccccc3c2=O)cc1 | 13% | -11% | x | x | x | x
CC(=O)c1ccc(N2Cc3ccccc3/C2=N\C(=O)Nc2ccccc2)cc1 | -5% | -3% | -8% | -29%[57.1 µM] | -4 | -9%[46.1 µM]
CCOC(=O)c1nnc2c(Br)c(-c3ccccc3)nn2c1C | u | u | 30µM* | -18% | 0 | 1%[46.1 µM]
CCOC(=O)c1ccc(NC(=O)CC(C)n2nc(C)cc2C)cc1 (configuration not stated) | 7% | 25% | x | x | x | x
CC1Sc2ccc(S(=O)(=O)CCC(=O)Nc3ccccc3Cl)cc2NC1=O (configuration not stated) | -15% | -19% | 27µM* | 4% | -5 | 2%
Cc1ccc(-c2csc3nc[nH]c(=O)c23)cc1 | 4% | 0% | -11% | 5% | -12 | -44%
C[C@H](N)C(=O)NCC(=O)N[C@H]1CSSC[C@@H](C(=O)O)NC(=O)[C@H](CO)NC(=O)[C@H]([C@@H](C)O)NC(=O)[C@H](Cc2ccccc2)NC(=O)[C@H]([C@@H](C)O)NC(=O)[C@H](CCCCN)NC(=O)[C@@H](Cc2c[nH]c3ccccc23)NC(=O)[C@H](Cc2ccccc2)NC(=O)[C@H](Cc2ccccc2)NC(=O)[C@H](CC(N)=O)NC(=O)[C@H](CCCCN)NC1=O | x | -6% | x | x | x | x
CCOC(=O)C1(C)NC(c2ccc(N(C)C)cc2)C2C(=O)N(c3ccc(OC)cc3)C(=O)C21 (configuration not stated) | -4% | 15% | -5% | -3% | 4 | 2%
